The values below come from PubChem BioAssay (EPA / NIEHS).

As usually defined, the AC50 is the concentration giving half of the maximal activity seen.

SMILES strings stand for the structures. Records with an inconclusive call do not appear. Activity calls are given as the source filed them. Rule for the calls, unless noted: active = hit-call score of the fitted dose curve at least 0.9, where 1 is the maximum; inactive = score below 0.9.

The first assay in a line: CCTE_Harrill_HTTr_Viability_MCF7: CCTE's 6-hour Cell Viability Assessment for the High-Throughput Transcriptomics (HTTr) Platform, in MCF-7 cells cultured in DMEM + 10% fetal bovine serum, Harrill Lab (AID 2284010). The gist of the method: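 MCF-7 cells in DMEM + 10% FBS, 384-well, exposed 6 h to an eight-point dilution series. Membrane integrity scored by high-content imaging of propidium iodide exclusion; bidirectional fit versus DMSO.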
In the case of `ClC(Cl)=C(Cl)C(Cl)=C(Cl)Cl`, the outcome was inactive.
For the compound `CCC[CH2][Sn]([CH2]CCC)([CH2]CCC)[O]C(=O)c1ccccc1`, the concentration at half-maximal activity (AC50) is 15.6 µM (active).
`COc1ccc(C=O)cc1OC`: the outcome was inactive.
As to `Nc1ccc(-c2ccc(N)c(Cl)c2)cc1Cl`, the outcome was inactive.
`Clc1ccc(C2(Cn3cncn3)CC(Br)CO2)c(Cl)c1` (stereo unspecified): the outcome was inactive.
Take `Nc1ccc(N=Nc2ccc(-c3ccc(N=Nc4c(S(=O)(=O)O)cc5cc(S(=O)(=O)O)c(N=Nc6ccccc6)c(O)c5c4N)cc3)cc2)c(N)c1`: the outcome was inactive.
Same read-out and setting: next, `O=CC=O`: “inactive”; `O=C(Cc1ccccc1)c1ccccc1`: “inactive”.
On to `Nc1cccc2ccccc12`, for which the AC50 was 37.4 µM (active).

A further assay in a line: CCTE_Harrill_HTTr_Apoptosis_MCF7: CCTE's 6-hour Apoptosis Assessment for the High-Throughput Transcriptomics (HTTr) Platform, in MCF-7 cells cultured in DMEM + 10% fetal bovine serum, Harrill Lab (AID 2284011). A digest of the protocol: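 Read-out: CellEvent Caspase 3/7 Green signal by high content imaging, gain-of-signal indicating apoptosis. MCF-7 cells, DMEM + 10% FBS, eight-point dilution series, 6 h exposure. Curves fitted bidirectionally relative to DMSO negative control.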
As to `C[C@]12CC[C@H](O)CC1=CC[C@@H]1[C@@H]2CC[C@]2(C)C(=O)CC[C@@H]12`, the result was inactive.
For the compound `O=C(O)C(F)(F)C(F)(F)C(F)(F)C(F)(F)C(F)(F)C(F)(F)F`, the outcome was inactive.
As to `COc1cc2c(cc1OC)[C@@]13CCN4CC5=CCO[C@H]6CC(=O)N2[C@H]1[C@H]6[C@H]5C[C@H]43`, the outcome was inactive.
Same read-out and setting: then `CC(C)OC(=O)Nc1ccccc1`, with “inactive”; and `ClC1=C(Cl)[C@]2(Cl)[C@H]3[C@H]([C@H]4C=C[C@H]3C4)[C@@]1(Cl)C2(Cl)Cl`, with “inactive”.
The same measure, in the same setting: next, `COc1ccc(C(O)(c2cncnc2)C2CC2)cc1` (stereo unspecified): “inactive”; `CCCCCCCCC(=O)NCc1ccc(O)c(OC)c1`: “inactive”.
Same read-out and setting: then `COc1ccc(C=O)cc1`, with “inactive”.
Consider `CN(C)N=O`, for which the outcome was inactive.
Take `CC1CCCCC1NC(=O)Nc1ccccc1` (stereo unspecified): the result was inactive.
Turning to `CC(C)C1CCC(Cc2ccc(Cl)cc2)C1(O)Cn1cncn1` (stereo unspecified), the result was inactive.
As for `N#CCCO`, the outcome was inactive.
As to `CCOC(=O)Nc1cccc(OC(=O)Nc2ccccc2)c1`, the result was inactive.
`CCOP(=S)(OCC)Oc1ccc(S(C)=O)cc1` (stereo unspecified): the result was inactive.
On the same count and under the same terms, then `NC(=O)CF`, with “inactive”; and `CC1(C)Cc2cccc(O)c2O1`, with “inactive”.
The same measure, in the same setting: then `Cc1ccc(N)cc1Cl`, with “inactive”; and `P.[In]`, with “inactive”; and `CCc1ccccc1C`, with “inactive”.
In the case of `[O-][Cl+2]([O-])O`, the outcome was inactive.
With `Oc1cccc2cccnc12`, the outcome was inactive.
For `CC(Br)C(=O)O` (stereo unspecified), the result was inactive.
On to `CC1(C)CCC(Cc2ccc(Cl)cc2)C1(O)Cn1cncn1` (stereo unspecified), for which the result was inactive.
Same read-out and setting: next, `CCCCOCCOC(C)=O`: “inactive”.
On to `C[C@@H](Oc1ccc(Cl)cc1Cl)C(=O)O`, for which the outcome was inactive.
Consider `C=CC#N`, for which the result was inactive.
For the compound `C[C@@H]1C[C@@H]([C@H](O)CC2CC(=O)NC(=O)C2)C(=O)[C@@H](C)C1`, the result was inactive.
For `ClC(Cl)=C(Cl)C(Cl)=C(Cl)Cl`, the result was inactive.
On to `CCC[CH2][Sn]([CH2]CCC)([CH2]CCC)[O]C(=O)c1ccccc1`, for which the AC50 was 11.5 µM (active).
As for `COc1ccc(C=O)cc1OC`, the outcome was inactive.
Consider `Nc1ccc(-c2ccc(N)c(Cl)c2)cc1Cl`, for which the result was inactive.
For the compound `Clc1ccc(C2(Cn3cncn3)CC(Br)CO2)c(Cl)c1` (stereo unspecified), the outcome was inactive.
Consider `Nc1ccc(N=Nc2ccc(-c3ccc(N=Nc4c(S(=O)(=O)O)cc5cc(S(=O)(=O)O)c(N=Nc6ccccc6)c(O)c5c4N)cc3)cc2)c(N)c1`, for which the outcome was inactive.
Turning to `O=CC=O`, the outcome was inactive.
Take `O=C(Cc1ccccc1)c1ccccc1`: the result was inactive.
For `Nc1cccc2ccccc12`, the outcome was inactive.

Another assay in a line: CCTE_Harrill_HTTr_CellCount_MCF7: CCTE's Cell Proliferation Assessment for the High-Throughput Transcriptomics (HTTr) Platform, Harrill Lab (AID 2284012; active = hit-call score of the fitted dose curve at least 0.9, where 1 is the maximum;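 note: cells exposed to compound for six hours; intended direction is loss of nuclei count meaning fewer cells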). A digest of the protocol: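 MCF7 cells exposed 6 hours to an eight-point dilution series; Hoechst-stained nuclei counted by high-content imaging. Bidirectional curve fitting against DMSO baseline.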
`C[C@]12CC[C@H](O)CC1=CC[C@@H]1[C@@H]2CC[C@]2(C)C(=O)CC[C@@H]12`: the compound was called inactive.
Turning to `O=C(O)C(F)(F)C(F)(F)C(F)(F)C(F)(F)C(F)(F)C(F)(F)F`, the result was inactive.
Still for that read-out and setting: next, `COc1cc2c(cc1OC)[C@@]13CCN4CC5=CCO[C@H]6CC(=O)N2[C@H]1[C@H]6[C@H]5C[C@H]43`: “inactive”.
Turning to `CC(C)OC(=O)Nc1ccccc1`, the compound was called inactive.
For the compound `ClC1=C(Cl)[C@]2(Cl)[C@H]3[C@H]([C@H]4C=C[C@H]3C4)[C@@]1(Cl)C2(Cl)Cl`, the result was inactive.
Turning to `COc1ccc(C(O)(c2cncnc2)C2CC2)cc1` (stereo unspecified), the call was inactive.
Same read-out and setting: next, `CCCCCCCCC(=O)NCc1ccc(O)c(OC)c1`: “inactive”.
Take `COc1ccc(C=O)cc1`: the outcome was inactive.
Consider `CN(C)N=O`, for which the outcome was inactive.
On the same count and under the same terms, next, `CC1CCCCC1NC(=O)Nc1ccccc1` (stereo unspecified): “inactive”; `CC(C)C1CCC(Cc2ccc(Cl)cc2)C1(O)Cn1cncn1` (stereo unspecified): “inactive”; `N#CCCO`: “inactive”.
Still for that read-out and setting: then `CCOC(=O)Nc1cccc(OC(=O)Nc2ccccc2)c1`, with “inactive”; and `CCOP(=S)(OCC)Oc1ccc(S(C)=O)cc1` (stereo unspecified), with “inactive”.
Same read-out and setting: next, `NC(=O)CF`: “inactive”; `CC1(C)Cc2cccc(O)c2O1`: “inactive”; `Cc1ccc(N)cc1Cl`: “inactive”.
As to `P.[In]`, the compound was called inactive.
With `CCc1ccccc1C`, the compound was called inactive.
On to `[O-][Cl+2]([O-])O`, for which the compound was classed as inactive.
Consider `Oc1cccc2cccnc12`, for which the result was inactive.
On the same count and under the same terms, next, `CC(Br)C(=O)O` (stereo unspecified): “inactive”; `CC1(C)CCC(Cc2ccc(Cl)cc2)C1(O)Cn1cncn1` (stereo unspecified): “inactive”.
As for `CCCCOCCOC(C)=O`, the result was inactive.
Turning to `C[C@@H](Oc1ccc(Cl)cc1Cl)C(=O)O`, the outcome was inactive.
Same read-out and setting: next, `C=CC#N`: “inactive”; `C[C@@H]1C[C@@H]([C@H](O)CC2CC(=O)NC(=O)C2)C(=O)[C@@H](C)C1`: “inactive”; `ClC(Cl)=C(Cl)C(Cl)=C(Cl)Cl`: “inactive”.
Take `CCC[CH2][Sn]([CH2]CCC)([CH2]CCC)[O]C(=O)c1ccccc1`: the AC50 was 17.9 µM (active).
Consider `COc1ccc(C=O)cc1OC`, for which the compound was called inactive.
On the same count and under the same terms, then `Nc1ccc(-c2ccc(N)c(Cl)c2)cc1Cl`, with “inactive”.
Still for that read-out and setting: then `Clc1ccc(C2(Cn3cncn3)CC(Br)CO2)c(Cl)c1` (stereo unspecified), with “inactive”; and `Nc1ccc(N=Nc2ccc(-c3ccc(N=Nc4c(S(=O)(=O)O)cc5cc(S(=O)(=O)O)c(N=Nc6ccccc6)c(O)c5c4N)cc3)cc2)c(N)c1`, with “inactive”.
In the case of `O=CC=O`, the compound was called inactive.
Same read-out and setting: next, `O=C(Cc1ccccc1)c1ccccc1`: “inactive”.
Turning to `Nc1cccc2ccccc12`, the compound was called inactive.
